Screening data as filed in PubChem BioAssay.
D1 ag = agonists of human D1 dopamine receptor. HEK293 T-REx D1 cells, calcium flux, agonist mode. activation, % at 2 µM. actives 1% (n = 360,000). AID 504660; also: 0% is about no effect
Target sequence (P21728 whole entry, looked up): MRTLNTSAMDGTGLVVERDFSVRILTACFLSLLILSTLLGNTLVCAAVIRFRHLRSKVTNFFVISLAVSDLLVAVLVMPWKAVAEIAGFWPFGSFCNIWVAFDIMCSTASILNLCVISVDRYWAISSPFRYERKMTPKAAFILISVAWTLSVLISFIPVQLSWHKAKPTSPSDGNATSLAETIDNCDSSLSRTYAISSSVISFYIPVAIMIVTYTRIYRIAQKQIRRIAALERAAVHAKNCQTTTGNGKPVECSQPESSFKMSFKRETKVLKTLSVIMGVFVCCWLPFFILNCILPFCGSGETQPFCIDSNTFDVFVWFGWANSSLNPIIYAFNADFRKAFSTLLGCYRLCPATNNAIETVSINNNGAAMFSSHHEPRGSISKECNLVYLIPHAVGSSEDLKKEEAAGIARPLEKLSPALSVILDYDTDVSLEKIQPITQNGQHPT
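Tetracycline-induced HEK293 TREx D1 cells, force-coupled to calcium signalling, were dye-loaded with a no-wash calcium kit. Compound was pin-added after a 10 s baseline. Fluorescence was read kinetically at 1 cycle/s for 180 s, with calcium rises flagged as agonism.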
TRHR ag = activates the human TRH receptor | TRHR cells, calcium flux fluo-8, FDSS agonist mode | P34981 | actives 0.18% (n = 360,000) | AID 493084 | activation, % at 2 µM; also: 0% is about no effect
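Steps: seed TRHR cells overnight; add fluo-8 no-wash Ca dye, RT 30 min–1.5 h; record 10 s baseline; pin-transfer compounds; monitor fluorescence 1 cycle/s for the agonist window. Calcium increases flag candidate agonists.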
D1 antag = blocks dopamine activation of the human D1 receptor; P21728; HEK293 TREx D1 cells, calcium flux, dopamine EC80; stronger effect = lower value; activity change, negative = inhibition, % at 10 µM; actives 3.2% (n = 360,000); AID 504652; in the data active = activity change below about -30%; also: % is scaled to controls: 0 for no effect and ±100 for the full control effect
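Calcium flux readout: force-coupled, inducible Hek293 Trex D1 line, cells induced overnight at 30 C with tetracycline, dye-loaded 30–90 min at RT. Antagonism scored against EC80 dopamine challenge given 180 s after compound.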
D1 potentiator = enhances dopamine response at the human D1 receptor. P21728. HEK293 TREx D1 cells, calcium flux, dopamine EC20 potentiation. potentiation, % at 10 µM. actives 0.036% (n = 360,000); in the data active = potentiation above about 30%; also: 0% is about no effect
TRHR enhancer = allosterically enhances the human TRH receptor. P34981. actives 0.66% (n = 360,000). TRHR cells, fluo-8 calcium fluorescence, EC20 TRH enhancement. AID 493056. enhancement, % at 2 µM; in the data active = enhancement above about 30%; also: 0% is about no effect
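Enhancer read-out: after compound pinning and an initial kinetic agonist-mode read, an EC20 of TRH (10 nM final) was injected and fluo-8 calcium signal (Ex 480/Em 530) followed at 1 s/cycle for 100 cycles in TRHR-expressing cells.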
An asterisk follows results filed as active; . = not tested or not shown. This is a sample that favours compounds with a hit; in the whole collection about 4.6% have one here. Rule as the data show it, unless noted: active = activation above about 30%; inactive = the rest.

SMILES	D1 ag	TRHR ag	D1 antag	D1 potentiator	TRHR enhancer
CC(=O)c1ccc(OCC(O)CN(C)Cc2cccs2)cc1 (configuration not stated)	37.1*	-0.6	-43.4*	0.9	3.4
CC(=O)c1ccc(S(=O)(=O)Nc2cccc(-c3ccc4nncn4n3)c2)cc1	0.2	0.1	-36.5*	-1.9	2.5
COc1ccc(CCNC(=O)CN(c2cc([N+](=O)[O-])ccc2OC)S(C)(=O)=O)cc1OC	2.3	0.8	4.4	-5.3	32.4*
CCOC(=O)c1ccc(N2C(=O)c3n[nH]c(-c4cccs4)c3C2c2ccc(O)c(OC)c2)cc1 (configuration not stated)	0.7	-0.1	-21.6	-3.1	-0.8
COc1ccc(OC)c(-c2cc(C(=O)Nc3cccc(Cl)c3C)no2)c1	9.5	0.6	-40.4*	1.2	-13.8
CCC(C(=O)NCCc1ccc(OC)c(OC)c1)n1nc(C)c2sc3ccccc3c2c1=O (configuration not stated)	3.3	0.5	-9.5	-1.8	-1.3
Cc1ccc(O)c(NC(=O)CSc2n[nH]c(C)c2[N+](=O)[O-])c1	16.1	0.2	-33.6*	-7.1	-0.1
O=C1C(Cl)=C(N2CCCCCC2)C(=O)N1c1ccc(Cl)cc1	2.6	0.7	5.5	6.0	8.0
CCCCCc1cc(O)c2c(C)cc(=O)oc2c1	107.5*	6.1	-10.1	-17.9	-13.6
FC(F)Sc1ccc(NC(=S)NC2CCCC2)cc1	29.7	0.8	-34.2*	-3.5	-3.2
Cc1c(C(=O)Nc2ccc3nc(N4CCOCC4)sc3c2)oc2ccccc12	2.1	-0.7	-42.6*	-3.0	3.9
N#C/C(=C/c1ccc(-c2ccc(S(N)(=O)=O)cc2)o1)c1nc2ccccc2s1	265.4*	92.6*	-3.5	-9.4	19.6
C=CCn1c(SCC(=O)NC2CC2)nnc1-c1ccccn1	3.7	0.3	7.6	-3.7	-3.3
COc1cccc(CNC(=O)CSc2ncc3c(n2)-c2cc(Cl)ccc2N(C)S3(=O)=O)c1	3.6	-0.3	1.8	5.7	-6.7
CN(Cc1ccccc1)C(=O)c1nc(-c2ccc(Cl)cc2)n2c1CCCCC2	2.0	-0.6	-11.0	6.7	-17.6
CCc1ccccc1NC(=O)CN1C(=O)C2CCCN2c2ccc(S(=O)(=O)N(CC)CC)cc21 (configuration not stated)	5.3	0.3	8.2	-2.6	-3.1
Cc1ccc(CN2C(=O)C3(c4ccccc42)N(c2cccc(C(F)(F)F)c2)C(=O)CS3(=O)=O)cc1 (configuration not stated)	3.6	0.3	2.8	-1.4	13.1
CCN1CCN(C(=O)CS(=O)(=O)Cc2nc(-c3ccc(C)cc3)oc2C)CC1	1.7	-0.2	-30.6*	-6.7	-2.1
COC(=O)c1ccc(C)c(NC(=O)CCCN2C(=O)NC(C)(C)C2=O)c1	1.2	0.0	-8.8	0.4	-9.9
COc1cccc(Cn2c(=O)n(CC3CCC(C(=O)NC(C)C)CC3)c(=O)c3sccc32)c1 (configuration not stated)	-0.1	0.3	-2.5	-5.2	-0.6
N#C/C(=C/c1ccc(-c2ccc(S(N)(=O)=O)cc2)o1)C(=O)Nc1ccccc1	4.4	1.0	-12.5	0.1	-5.7
COc1cc([C@@H]2C[C@H]3CN(c4ccccc4)C(=O)[C@]34CCCN24)cc(OC)c1OC	0.2	1.5	-40.8*	-1.1	6.0
CCOC(=O)c1c(NC(=O)C(C)Sc2cn(CCNC(=O)c3c(F)cccc3F)c3ccccc23)sc2c1CCC2 (configuration not stated)	-0.8	1.2	14.5	-2.6	-0.2
O=C(NC1CCN(Cc2ccccc2)CC1)c1cccc(OC(F)F)c1	7.6	-0.2	-32.5*	-11.3	26.6
COc1ccccc1CNC(=O)CN1C(=O)COc2ccc(S(=O)(=O)N3CCC(C)CC3)cc21	2.5	-1.3	8.1	2.9	-5.5
SMILES	D1 ag	TRHR ag	D1 antag	D1 potentiator	TRHR enhancer
CC(OC(=O)c1ccccc1O)C(=O)Nc1ccc(Cl)cn1 (configuration not stated)	0.6	0.0	-10.5	0.1	-4.1
CCOC(=O)CCCn1c(C)nc(=O)c(-c2ccccc2)c1C	-0.3	0.5	-33.6*	-3.1	-0.7
C#CCn1c(/C=C/c2ccc(Cl)cc2)nc2ccccc21	5.8	-1.7	-36.3*	-3.5	-1.1
O=C(Nc1ccccc1)c1cnc[nH]1	0.1	0.0	5.9	-1.5	-3.0
COc1cccc(-c2ccc3c(N)c(C(=O)Nc4cc(C(F)(F)F)ccc4OC)sc3n2)c1	4.2	-0.9	-35.5*	-1.1	-0.5
Cc1ccc2c(c1)c1c3n2CCN(C(=O)CCl)C3CCC1 (configuration not stated)	3.9	-0.5	-44.7*	-4.8	0.9
Cc1cccc(-n2ncc3c(NCc4ccccc4)ncnc32)c1	2.8	-0.3	-89.3*	-8.2	8.0
O=C(COC(=O)c1ccc(S(=O)(=O)N2CCCCC2)cc1)Nc1ccccc1	33.7*	1.3	11.1	.	8.0
COc1ccc(CNC(=O)COC(=O)CCCOc2ccc(Cl)cc2Cl)cc1	30.7*	-0.5	-3.0	4.2	-0.8
COc1cccc(CNC(=O)CN2C(=O)N(c3cc(C)ccc3C)S(=O)(=O)c3ccccc32)c1OC	3.7	-0.3	-0.2	-2.9	-7.0
Cc1cc2oc(=O)cc(CN3CCCCC3)c2cc1C	0.7	-0.2	-8.9	1.2	-2.1
CC(C)Nc1nc(NC(C)(C)C)nc(Oc2ccc(=O)n(C)n2)n1	47.2*	0.4	13.9	-0.1	-1.7
CS(=O)(=O)c1cccc(C(=O)NCc2ccccc2)c1	0.8	-0.7	7.7	8.5	-2.7
O=C(NCc1cccnc1)C(=O)NCC(c1cccnc1)N1CCN(c2ccc(F)cc2)CC1 (configuration not stated)	5.3	0.0	1.4	-5.5	9.2
CC(=O)Nc1cccc(C(=O)OCC(=O)c2ccc(S(=O)(=O)N3CCCCC3)cc2)c1	8.3	0.0	-36.8*	-3.6	-8.2
Cc1cc(CN2CCN(c3ccccc3F)CC2)cs1	-0.1	-0.2	-57.8*	-8.2	-0.8
COc1ccc(NC(=O)C2(c3ccc(NC(=O)c4ccc(OC)cc4)cc3)CCCC2)cc1	1.1	0.3	9.3	2.9	1.4
Cc1ccccc1C(=O)NC1CCN(Cc2ccccc2)CC1	1.1	0.6	-32.5*	-7.0	-3.7
CCCCCOC(=O)C1=C(C)NC(=O)NC1c1ccccc1 (configuration not stated)	3.2	-0.5	-35.9*	-4.2	-3.6
Cc1nn2c(=O)c3c4c(sc3nc2n1-c1ccccc1)COC(C)(C)C4	2.6	-1.0	1.9	5.2	39.5*
CCOC(=O)N1CCc2c(sc(NCc3cccc(F)c3)c2C(=O)Nc2ccc(OC)cc2)C1	-0.4	-0.6	-6.9	-5.2	9.6
COc1cccc(N2CCN(C(=O)c3cnc4c(-c5ccc(F)cc5)c(C)nn4c3C)CC2)c1	1.4	0.1	-7.0	1.2	2.2
O=S(=O)(Nc1ccc(-c2csc(-c3ccccc3)n2)cc1)c1ccc(F)cc1	5.6	-0.2	-7.2	-1.0	-3.8
O=C(NCc1ccccc1)C1CCCN(S(=O)(=O)c2ccc(Br)cc2)C1 (configuration not stated)	6.3	0.0	-22.5	-5.7	-1.2
Cc1ccnc(NC(=O)c2ccc(COc3c(F)c(F)cc(F)c3F)o2)c1	9.3	-0.5	-0.7	-10.7	-4.2
Cc1cc(C)c(/C=C/c2onc(C)c2S(=O)(=O)N2CCC(C(=O)N3CCN(c4ccccc4)CC3)CC2)c(C)c1	-1.0	0.4	-4.0	-0.5	-0.2
Cc1cc(C(=O)NC2CCCC(C)C2C)c2ccccc2n1 (configuration not stated)	-0.1	0.2	-30.7*	-11.8	-1.6
